# Compound activity (PubChem BioAssay)
# Shown is part of a subset that was picked to be rich in hits.
# BL2 CD40 inh – CD40 pathway inhibition in BL2 cells; BL2 NF-kB luciferase reporter, CD40L-induced, 4 h; inhibition, % at 10 µM; actives 0.94% (n = 83,000); AID 1053188;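 active = mean inhibition of at least 50% with a set share of replicates also reaching that level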;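 also: 0% = neutral control wells and 100% = IKK inhibitor VII at 50 µM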
# * hit, by the source's call; [ ] = another dose, or the depositor's remark.
SMILES,BL2 CD40 inh
CC(=O)NCCc1ccc(C(=O)COC(=O)c2ccco2)cc1,-1
CO[C@H]1CN(C)C(=O)c2cc(NC(=O)NC3CCCCC3)ccc2OC[C@@H](C)N(CC2CC2)C[C@@H]1C,2
CC(=O)N(C)C[C@@H]1Oc2c(NC(=O)NC(C)C)cccc2C(=O)N(C)C[C@@H]1C,-30
Cc1ccccc1S(=O)(=O)N1[C@@H]2CNC[C@H]1[C@@H]2c1ccc(-c2ccc(C#N)cc2)cc1,8[25 µM]
Cc1ccc(S(=O)(=O)c2ccc([N+](=O)[O-])o2)cc1,109*
COc1ccc(-c2cc(=O)c3c(C)cc(O)cc3o2)cc1,-60
CC(=O)N1[C@@H](CO)[C@@H](c2ccc(-c3ccc(F)cc3)cc2)[C@@H]1CNC(=O)C1CC1,8
O=C(O)[C@@H]1[C@@H](CO)[C@@H]2Cn3c(ccc(/C=C/c4ccccc4)c3=O)[C@@H]2N1C(=O)C1CCCC1,8[25 µM]
CC(C)C1CC(N(C)C)=CC(=S)N1 (stereo not given),30*
CN1C(=O)c2cc(NC(=O)c3cccc(F)c3)ccc2OC[C@@H]2O[C@@H](CC(=O)NCC3CC3)CC[C@@H]21,-1
O=C(CSC1=NCCS1)N1N=C(c2cccs2)CC1c1ccc(F)cc1 (stereo not given),8
CO[C@@H]1CN(C)C(=O)c2cc(NS(C)(=O)=O)ccc2OC[C@H](C)N(CC2CCOCC2)C[C@H]1C,1
C[C@@H]1CN([C@@H](C)CO)C(=O)c2cc(NC(=O)Nc3ccc(C(F)(F)F)cc3)ccc2O[C@@H](C)CCCCO[C@H]1CN(C)CC1CCCCC1,5[25 µM]
O=C(c1cccc(OCc2ccccc2)c1)N1CCOCC1,-8
COc1ccccc1C#Cc1ccc([C@@H]2[C@@H](C#N)N(C(=O)C3CCCCC3)[C@@H]2CO)cc1,-1
NNC(=O)c1cccc(COc2cccc(Br)c2)c1,-57
COc1ccc(/C=N\n2nnc3ccccc32)cc1,58*
CCCCCCCn1c2c(c(=N)c3ccccc31)CCC2,84*
CCCCC[C@H](O)/C=C/[C@@H]1[C@@H](C/C=C\CCCC(=O)OC)[C@@H](O)C[C@H]1O,45*
CC(=O)N1[C@H](C(=O)NCc2ccccc2Cl)[C@@H](CO)[C@@H]2Cn3c(ccc(-c4cncnc4)c3=O)[C@@H]21,-2[25 µM]
CCOC(=O)C1CCN(c2ccc(-c3cccs3)nn2)CC1,57*
CC(NCC(O)CP(=O)(O)CC1CCCCC1)c1ccc(Cl)c(Cl)c1 (stereo not given),2[25 µM]
CCC(=O)N1CCCCN2[C@@H](CO)[C@H](c3ccc(C#Cc4ccccc4)cc3)[C@@H]2C1,3[25 µM]
CO[C@@H]1CC[C@@H]2CCOc3ccc(C#N)cc3C(=O)N(C)C[C@H](c3ccccc3)CC(=O)N(C)C[C@@H]1O2,-3[25 µM]
CC1CCC(NC(=O)COC(=O)CSc2ccc(C(N)=O)cc2[N+](=O)[O-])CC1 (stereo not given),6
SMILES,BL2 CD40 inh
Oc1c(C(Nc2ccccn2)c2ccccn2)ccc2cccnc12 (stereo not given),-6
O=C(OCC(=O)N1CCN(c2ccccc2)CC1)c1ccccc1OC(F)F,-11
CC1(C)C(=O)N=C2c3ccccc3C(=O)C(=O)C21 (stereo not given),91*[25 µM]
Cc1ccc(C)c(C(=O)c2c(C)nc3sccn23)c1,9
O=[N+]([O-])c1ccc(S(=O)Cc2ccccc2)c([N+](=O)[O-])c1 (stereo not given),106*
CN(C)C(=O)c1cccc(-c2ccccc2[C@H]2[C@@H](C#N)N(C(=O)C3CCCC3)[C@@H]2CO)c1,4
CCc1csc(N2[C@H](CO)[C@H](c3ccccc3)[C@@H]2CNCCOC)n1,2
COc1ccc(C(=O)C=Cc2ccc(OCc3ccccc3)c(OC)c2)cc1OC,-16
COc1ccc(NC(=O)N2CC(=O)N3[C@H](CO)[C@H](c4ccc(Br)cc4)[C@@H]3C2)cc1,-9[25 µM]
CC(C)NC(=O)N[C@H]1CC[C@H](CC(=O)NCCCN(C)C)O[C@@H]1CO,3[25 µM]
